Only some compounds are listed: those with a hit (about 6.5% of all), similar ones and a draw of the others.
Marburg entry inh: qHTS for inhibitors of binding or entry into cells for Marburg Virus; 1.8% of 300,000 active; Marburg virus pseudotyped entry inhibition, cell reporter; AID 540276, 2011; Potency, µM (series often up to 37.8 µM), most hits filed as inhibitors; calls by dose curve; tested in HEK293 cells
Lassa entry inh: qHTS for Inhibitors of binding or entry into cells for Lassa Virus; Lassa virus pseudotype entry inhibition, cell reporter; Potency, µM (doses to about 37.9 µM), hits mostly inhibitors; 1.2% of 300,000 active; AID 540256, 2011; calls by dose curve; tested in HEK293 cells; further: nearly all actives have a fitted effect of over 50% in size
HCMV antiviral: qHTS Assay for inhibitors of the human cytomegalovirus (HCMV); HFF cells, HCMV-luciferase reporter, 72 h; stronger effect = lower value; activity change, negative = inhibition, % at 57.5 µM; 4.5% of 410,000 active; in the data active means activity change below about -60%; inconclusive means no clear call, values can overlap the other calls; inactive means above about -39%
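Cell-based, HFFs, 1000 cells/well, 16 h 37C; cpds in DMSO + HCMV-luc, MOI 1 PFU/cell; 72 h 37C; OneGlo luminescence after 5 min RT; norm. to buffer vs Salinomycin 10uM.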
FMDV antiviral: High Throughput Screening for Foot and Mouth Disease Virus Antivirals. FMDV antiviral cell-based qHTS. Potency, µM (highest dose often 57.9 µM), usual class: inhibitors. 1.2% of 410,000 active; calls by dose curve; tested in HEK293T cells; further: read-out not given here; nearly all actives have a fitted effect of over 45% in size
VACV mCherry inh: qHTS for Stage-Specific Inhibitors of Vaccinia Orthopoxvirus: mCherry Reporter Primary qHTS | 0.63% of 310,000 active | Potency, µM (series often up to 36.5 µM), hits mostly inhibitors | AID 720579, 2013 | Vaccinia virus mCherry reporter infection, fluorescence; calls by dose curve; tested in A549 cells; further: nearly all actives have a fitted effect of over 35% in size
Vaccinia Venus: qHTS for Stage-Specific Inhibitors of Vaccinia Orthopoxvirus: Venus Reporter Primary qHTS. AID 720580, 2013. Potency, µM (titrated, usually from 36.5 µM), usual class: inhibitors. Vaccinia virus Venus reporter expression, fluorescence. 0.46% of 330,000 active; calls by dose curve; tested in A549 cells; further: nearly all actives have a fitted effect of over 30% in size
Hits are given with their value; i = inactive; ? = inconclusive; nt = no result given.

SMILES	Marburg entry inh	Lassa entry inh	HCMV antiviral	FMDV antiviral	VACV mCherry inh	Vaccinia Venus
Cc1nn(C(C)C(=O)c2cccc(Cl)c2)c(C)c1[N+](=O)[O-] (configuration not stated)	i	i	i	i	?	i
O=C(/C=C/c1ccc(Cl)cc1)Nc1cc(S(=O)(=O)N2CCOCC2)ccc1N1CCOCC1	?	4.5µM	i	i	?	?
COc1cc(Nc2c3ccccc3nc3ccccc23)cc(OC)c1OC	2.82µM	?	i	i	?	?
Cc1ccc2nc(C3CCCCC3)c(Cc3ccccc3)n2c1	nt	nt	i	?	i	i
COC(=O)c1cc(C(=O)N2CCN(c3cccc(Cl)c3)CC2)cc([N+](=O)[O-])c1	?	?	-67.6	i	?	i
OC[C@@H]1CN(CCc2ccccc2)C[C@H](n2cnc3c(NCc4ccc(F)cc4)ncnc32)O1	nt	nt	-65.6	i	i	i
Cc1cccc(-c2noc(CN(C(=O)COc3ccc(Br)cc3C)C(C)C)n2)c1	i	i	i	i	i	i
COc1ccc(OC)c(C2=NOC(C(=O)Nc3ccccc3SC)C2)c1 (configuration not stated)	i	i	i	i	nt	nt
CCOC(=O)c1cnc(SCc2ccc(C(C)(C)C)cc2)nc1N	i	4.11µM	i	i	nt	nt
O=C(CCN1C(=O)/C(=C/c2ccccc2Cl)SC1=S)NNC(=O)c1cccnc1	?	i	i	i	i	i
CCOC(=O)c1c(C)[nH]c(CCC(=O)NCCCN2CCN(c3ccc(F)cc3)CC2)c1C	nt	i	i	?	i	i
CN(C)CCCN(C(=O)C1COc2ccccc2O1)c1nc2cc3c(cc2s1)OCO3 (configuration not stated)	nt	nt	i	i	nt	nt
COc1ccc(NC(=O)c2ccc(Cl)nc2)cc1S(=O)(=O)N1CCOCC1	nt	nt	i	i	nt	nt
Cc1ccc(CNS(=O)(=O)c2cc3c(cc2Cl)NC(=O)CO3)o1	nt	i	i	i	i	i
CCOc1ccc(C(=O)/C=C/c2ccc(OC)c(OC)c2)cc1	?	?	i	?	i	i
CC(=O)Nc1cccc(NC(=O)Nc2cccc(Cl)c2C)c1	i	i	-71.0	i	i	i
CCc1cccc(NC(=O)c2cc3c(=O)n(Cc4ccc(OC)cc4)ccc3nc2C)c1	nt	i	i	?	i	i
COc1cc(C)ccc1OCCSc1nc2ccc(NC(=O)c3ccco3)cc2s1	i	i	-61.4	?	i	i
COc1ccccc1NC(=O)COc1ccc(Br)cc1CO	i	i	i	i	nt	nt
CC1=NNC(=O)/C1=C\c1cn(-c2ccccc2)nc1-c1ccccc1	4µM	?	-100	8.9µM	10µM	10µM
CC(=O)c1ccc(Sc2nnnn2-c2ccccc2)c([N+](=O)[O-])c1	?	i	-67.2	31.6µM	i	i
Cc1cc(-c2ccc(S(=O)(=O)Nc3ccccc3F)s2)on1	nt	?	i	i	i	i
CCc1ccc(C(=O)NNc2cc(Cl)ccc2Cl)cc1	nt	nt	-68	i	nt	nt
O=C(CCN1CCCCC1)Nc1cccc(Cl)c1	i	i	i	i	i	i
O=C1CCCc2nc(N3CCN(c4ccccc4)CC3)ncc21	?	?	i	i	nt	nt
SMILES	Marburg entry inh	Lassa entry inh	HCMV antiviral	FMDV antiviral	VACV mCherry inh	Vaccinia Venus
CCN(CC)c1ccc2nc3c(=O)n(C)c(=O)n(C)c3nc2c1	?	i	i	i	i	i
COc1ccc(C(=O)Nc2ccc3[nH]ccc3c2)cc1	?	1.41µM	i	8.91µM	?	i
O=C(COC(=O)c1cc2ccccc2cc1O)Nc1cccnc1Cl	i	i	i	i	i	i
NS(=O)(=O)c1ccc(CCNc2ccn3nc(-c4ccc(OCCN5CCOCC5)cc4)cc3n2)cc1	nt	nt	-100.0	i	i	i
O=C(O)CNc1nc(-c2ccccc2)nc2ccccc12	i	i	i	i	i	i
COc1ccc(-c2nc(-c3ccccc3)oc2NC(C)c2ccccc2)cc1 (configuration not stated)	i	?	nt	nt	nt	nt
CCOC(=O)[C@]12Cc3cc(Cl)ccc3[C@H]1N(Cc1ccccc1)C(=O)c1ccccc12	nt	nt	i	?	?	i
CC[n+]1c(/C=C/Nc2ccccc2)sc2ccccc21	?	i	i	i	i	i
CSc1ccc(CNC(=O)Cn2c(-c3cccs3)cc3cc(F)ccc32)cc1	nt	i	i	i	i	i
COc1ccc(CCN2C(=O)CCC2(C)C(=O)NCc2cccnc2)cc1OC (configuration not stated)	i	i	i	i	i	i
N=c1sccn1CC(=O)Nc1ccc(S(=O)(=O)N2CCOCC2)cc1	i	i	-62.8	i	?	i
CCc1nc2ccccc2nc1N1CCN(S(=O)(=O)c2ccc(Cl)cc2)CC1	11µM	?	i	?	i	i
Nc1nnc(SCc2ccc(F)cc2)s1	i	?	i	i	nt	nt
O=C(Oc1ccnc2cc(Cl)ccc12)N1CCCCCC1	?	?	-100.6	i	nt	?
O=C(NCC1=C(Cl)CCCC1)C1CNCCC1C(F)(F)F (configuration not stated)	i	nt	nt	nt	nt	nt
Cc1ccc(C)n1C1C(=O)N(C)c2c(F)cccc21 (configuration not stated)	nt	nt	i	nt	nt	nt
Cc1ccc2ccccc2n1	nt	nt	nt	nt	i	i
Cc1nc2ncnn2c(N2CCCC(C(=O)Nc3ccc4c(c3)CCC4)C2)c1C (configuration not stated)	?	?	-101	25µM	nt	nt
c1csc(CNc2ccc3c(c2)OCCO3)c1	1µM	?	-86.1	?	i	i
COc1cccc(CNC(=O)c2oc3c(c2C)-c2nn(Cc4cccc(Cl)c4)cc2CC3)c1	nt	i	-92.0	i	i	i
c1nnnn1C12CC3CC(CC(C3)C1)C2	i	i	-64	i	nt	i
CCCCN(C)CCCNC(=O)Cn1ncc2c3ccccc3n(Cc3ccccc3F)c2c1=O	i	i	-105	i	?	?
Cc1ccc(C(=O)N2N=C(c3ccc(Br)cc3)CC2c2ccccc2O)cc1 (configuration not stated)	i	13µM	-62	i	i	?
CN1C(=S)S[C@@H](N(O)C(=O)Nc2ccccc2)C1(C)C	i	nt	nt	nt	nt	nt
Cc1ccc2nc(NC(=O)C3CCN(S(=O)(=O)c4cccnc4)CC3)sc2c1	nt	nt	i	?	?	i
COc1cccc(-c2cc(C(=O)Nc3c(C)n(C)n(-c4ccccc4)c3=O)no2)c1	?	i	-108	i	i	i
CCOC(=O)c1sc2nc(CC(=O)OC)nc(NCc3ccc(Cl)cc3)c2c1C	i	i	-107	i	nt	nt
